# Laboratory results from PubChem BioAssay (NCI).
# This is part of a sample that, as a whole, favours compounds with a hit. Of some 83,000 tested, about 20% had one in any assay.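 Cell lines were cultured in 96-well plates, exposed to a single compound concentration, and assessed for percent growth 48 hours later.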 Unmarked numbers belong to inactive results. The source made the active and inactive calls. How the source made its calls: active means growth percent below 10; inactive means the rest.
# Test system: HT29 colon
# Assay: NCI-60 one-dose screen, 48 h (100 = growth as untreated, 0 = no growth, -100 = all killed)
# Details: 10 µM unless noted
row,Compound,growth
1,COc1cc2c(=O)n(C3CCCCCC3)c3c4cc[nH]c4ncc3c2cc1OC,79.9%
2,O=Nc1c(-c2cccc([N+](=O)[O-])c2)nc2ncccn12,79.5%
3,O=C1C2(c3ccccc3)C(c3ccccc3)=C(c3ccccc3)C1(c1ccccc1)C1CC=CC12 (stereo unspecified),81.8%
4,c1ccc(-c2nnc(-c3ccccn3)s2)nc1,104%
5,COc1ccc(NC(=O)c2cc(OC)c(OC)c(OC)c2)cc1O,10.7%
6,CN1CCN(Cc2ccc(NC(=O)c3nc4ccc5[nH]ncc5c4c4c3CCC4)cc2C(F)(F)F)CC1,-66% (active)
7,O=C(O)C1CCCN1 (stereo unspecified),97.3%
8,CC(C)(C)N1CCC1C(N)=O (stereo unspecified),109%
9,COc1cccc(/C=C2\Oc3cc(OCCCN4CCCC4)ccc3C2=O)c1OC,48.6%
10,CC(C)C(C(=O)NCCN1CCOCC1)N1C(=O)/C(=C/c2ccc(Br)cc2)SC1=S (stereo unspecified),109%
11,COc1ccc(-c2nc3sccn3c2/C=C/C(=O)c2cc(F)cc(F)c2)cc1,65.2%
12,CCOC(=O)CN1/C(=N/c2sc3c(c2C(=O)OCC)CCN(C(=O)OCC)C3)SC(=O)/C1=C\C(=O)OC,61.2%
13,OCCCCCCNc1ncnc2cc(Cl)ccc12,99%
14,CC[N+](CC)=c1cc2oc3cc(N(C)C)ccc3nc-2cc1C,28.3%
15,CC(C)NCCCNC1=C(Cl)C(=O)c2ccccc2C1=O,83.1%
16,Clc1ccccc1-c1nc2ccccc2[nH]1,103%
